{"source": "PubChem BioAssay (NCI)", "note": "Several values for one entry are separate records, joined by “and”; a condition that tells them apart may be missing. Equal entries are not always repeated. This is part of a sample that, as a whole, favours compounds with a hit. Of some 83,000 tested, about 20% had one in any assay.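 Percent growth is the endpoint: 0 to 100 indicates growth inhibition (40 means 60% inhibition), 0 means no net growth, and negative values indicate cell death.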 A number with no mark means an inactive call. Activity calls are given as the source filed them. The calls were made as follows: active = growth percent below 10; inactive = the rest."}
{"test_system": "MDA-MB-468 breast", "assay": "NCI-60 one-dose screen, 48 h (100 = growth as untreated, 0 = no growth, -100 = all killed)", "settings": "10 µM unless noted"}
{"smiles": "Fc1ccc2nc(-c3nc(-c4ccccc4)n4ccccc34)[nH]c2c1", "growth": "-68.1% (active)"}
{"smiles": "O=C(NCCO)Nc1ccc(-c2nc(N3CCOCC3)c3cccn3n2)cc1", "growth": "-24.2% (active)"}
{"smiles": "COC[C@]12CC[C@@H](C)[C@H](C)[C@H]1C1=CC[C@@H]3[C@@]4(C)CCCNC(C)(C)[C@@H]4CC[C@@]3(C)[C@]1(C)CC2", "growth": "-6.6% (active)"}
{"smiles": "COc1ccc(S(=O)(=O)N(C)c2oc(-c3ccc(Cl)cc3)nc2C#N)cc1", "growth": "32.1%"}
{"smiles": "C=CCCCOC1[C@H](OCc2ccccc2)C(OCc2ccccc2)C(OC)O[C@@H]1CNC(=O)c1cccc(I)c1", "note": "(some centres not stated)", "growth": "24.8%"}
{"smiles": "COC1CC(OC(=O)c2ccc([N+](=O)[O-])cc2)C(COC(=O)c2ccc([N+](=O)[O-])cc2)O1", "note": "(configuration not stated)", "growth": "93.6%"}
{"smiles": "CC(C)c1ccc(Nc2ccc3c(OCCCN4CCN(C)CC4)cccc3n2)cc1", "growth": "66%"}
{"smiles": "Cc1c(C(=O)NCCC(=O)NO)sc2ncnc(Nc3ccc(NC(=O)Nc4cccc(C(F)(F)F)c4)cc3)c12", "growth": "97.2%"}
{"smiles": "O=c1c2cc(F)cc(Cl)c2sc2c(NCCCNCCO)nc3ccccc3c12", "growth": "78.2%"}
{"smiles": "Cn1ncc(Cl)c1-c1cc(C(=O)N[C@H](CN)Cc2ccc(F)c(F)c2)oc1Cl", "growth": "-69.6% (active)"}
{"smiles": "CC[C@]12CN3CCc4c([nH]c5ccccc45)[C@@](C(=O)OC)(c4cc5c(cc4OC)N(C)[C@H]4[C@@](O)(C(=O)OC)[C@H](OC(C)=O)[C@]6(CC)C=CCN7CC[C@]54[C@@H]76)CC(C3)[C@H]1O2", "note": "(some centres not stated)", "growth": "-12.7% (active)"}
{"smiles": "CC(=O)c1c(C)[nH]c(-c2nc3ccc(N4CCN(C)CC4)cc3[nH]2)c1-c1ccc2c(c1)OCCO2", "growth": "12.6%"}
{"smiles": "CC(CSc1n[nH]c(=S)s1)c1ccccc1", "note": "(configuration not stated)", "growth": "114%"}
{"smiles": "COc1cc(C2C=C(c3ccc(Cl)c(Cl)c3)N=C3SC(C)=CN32)cc(OC)c1OC", "note": "(configuration not stated)", "growth": "62.5%"}
{"smiles": "Clc1ccc(-c2cnc3c(-c4ccnc(N5CCNCC5)c4)cnn3c2)cc1", "growth": "16.3%"}
{"smiles": "C=C(c1ccc(C(=O)O)c(F)c1)c1cc2c(cc1C)C(C)(C)CCC2(C)C", "growth": "97.6%"}
{"smiles": "O=C1Nc2ccccc2SC1c1ccccc1Cl", "note": "(configuration not stated)", "growth": "29.9%"}
{"smiles": "Cc1cccc(C)c1-c1cc(Cc2ccc(Cl)cc2)c(=O)[nH]n1", "growth": "96.9%"}
{"smiles": "COc1ccc(N2CCC(=O)NC2=S)cc1", "growth": "100%"}
{"smiles": "CNCCCNCCCCNCCCN1C(=O)c2ccc3c4c(ccc(c24)C1=O)C(=O)N(CCCNCc1ccccc1OC)C3=O", "growth": "28.6%"}
{"smiles": "Cc1ccc(-c2cc3nc(C(Cl)Cl)nc(-c4cccs4)n3n2)cc1", "growth": "39.5%"}
{"smiles": "COc1ccc(C2CC(c3cccs3)=NN2c2ccc(S(N)(=O)=O)cc2)cc1", "note": "(configuration not stated)", "growth": "8.49% (active)"}
{"smiles": "COc1ccc(-c2cc(-c3ccc(Cl)cc3)c(C#N)c(=O)n2CCCCC(=O)NO)cc1", "growth": "72.6%"}
{"smiles": "N=C(N=C(N)N)N1CCOCC1", "growth": "100% and 101%"}
{"smiles": "CCN(CC)CC(=O)Nc1c(C)cccc1C", "growth": "101%"}
{"smiles": "CCCCSc1nnc(-c2ccc(-c3ccc(Cl)cc3)nc2C)o1", "growth": "107%"}
{"smiles": "CCCCCCCCCCCCCCCCCCOc1ccccc1CC(=O)OCC[N+]1(C)CCCCC1", "growth": "-10.3% (active)"}
{"smiles": "COC1OC(C(COC(C)=O)OC(C)=O)C(OC(C)=O)C(OC(C)=O)C1OC(C)=O", "note": "(configuration not stated)", "growth": "109%"}
{"smiles": "Cc1ccc([P+](Cc2ccc([N+](=O)[O-])cc2)(c2ccc(C)cc2)c2ccc(C)cc2)cc1", "growth": "-11.7% (active)"}
{"smiles": "O=c1c2sc3ncccc3c2nnn1-c1ccccc1", "growth": "104%"}
{"smiles": "COc1ccc(-c2nn(-c3cccc(NC(=O)c4cccc(C(F)(F)F)c4)c3)cc2-c2ccncc2)cc1Cl", "growth": "31.4%"}
{"smiles": "CNC(=O)c1cc(Oc2ccc3nc(NC(=O)Nc4ccc(N5CCC(N(C)C)CC5)cc4)sc3c2)ccn1", "growth": "76.3%"}
{"smiles": "CC(=O)Nc1ccc(C(=O)CCl)cc1", "growth": "8.65% (active)"}
{"smiles": "COc1ccc(Sc2[nH]c(C=O)c3ccccc23)cc1", "growth": "9.32% (active)"}
{"smiles": "O=C(CSc1nccc(Nc2ccc(S(=O)(=O)Nc3ccccn3)cc2)n1)c1ccc(Cl)cc1", "growth": "81.2%"}
{"smiles": "CC1CCN(CC(=O)Nn2c(COc3ccccc3)nc3ccccc3c2=O)CC1", "growth": "50.9%"}
{"smiles": "CCCc1n(Cc2ccc3ccccc3n2)cc[n+]1Cc1ccc2ccccc2n1", "growth": "-39.9% (active)"}
